aSyn UTR act: Activators via SNCA 5'UTR binding, MLPCN | hit rate 7.1% among 300,000 | alpha-synuclein 5'UTR reporter, activators screen | activity score, % (tested at 7.5 µM), hits read low; in the data active means activity score below about -60%
Starred values were filed as active, the others as inactive. Not all results are given here.

SMILES | aSyn UTR act
O=C(/C=C/c1cccc(Cl)c1)c1ccc([N+](=O)[O-])o1 | 91
COc1ccc(N=CC2=C(O)c3ccccc3C2=O)cc1 | -80*
Cc1ccc(C(=O)CSc2nnc(N)s2)c(C)c1 | -92*
Cc1ccccc1C(=O)N1CCN(c2ccc(NC(=O)c3ccc([N+](=O)[O-])o3)cc2)CC1 | -168*
CC(=O)Nc1cccc(C(=O)/C=C/c2ccc(C)cc2)c1 | -123*
Cc1ccc(Nc2nc(-c3ccc(O)c(O)c3)cs2)nc1 | -216*
COc1cccc(NC(=O)c2ccn(C)n2)c1 | -73*
Clc1ccc(-n2ncc3c(NCc4ccc5c(c4)OCO5)ncnc32)cc1 | -81*
O=C(N/N=C\c1cccc(Cl)c1)c1n[nH]c2c1CCCC2 | -152*
O=C(Nc1cccc(F)c1)Nc1ccccn1 | -153*
COc1cccc(NC(=O)NCc2ccccc2Cl)c1 | -73*
c1coc(-c2nc(-c3ccncc3)no2)c1 | -122*
Clc1ccc2c(c1)C1OCCC1C(c1ccco1)N2 (centres undefined) | -125*
Cc1cccc(-c2nc3ccccc3c(=O)[nH]2)c1 | -111*
Cc1nc(NC(=O)c2ccccc2O)sc1C | -128*
Cc1ccnc(NC(=O)Cc2ccc(-c3ccccc3)cc2)c1 | -122*
Cc1ccc2c(COC(=O)c3ccc(NC(=O)CC#N)cc3)cc(=O)oc2c1C | -69*
O=C(Nc1nnc(-c2ccccc2)o1)NC1CCCCC1 | -80*
O=C1N=C(N2CCCCC2)S/C1=C\c1ccc(Cl)cc1 | -150*
O=C(Nc1ccc(NC(=O)C2CC2)nc1)c1ccccc1F | -95*
Cc1ccc2[nH]c(-c3ccccc3)cc(=O)c2c1 | 89
COc1cc(C(=O)Oc2c(CN3CCOCC3)cc(Cl)c3cccnc23)cc(OC)c1OC | 78
N#C/C(=C\c1c[nH]c2ccccc12)C(=O)NCC1CCCO1 (centres undefined) | -73*
COc1ccc2[nH]c(=O)c(-c3noc(-c4ccccc4)n3)cc2c1 | -121*
C/C(CC(=O)Nc1cc(C)ccn1)=N\NC(=O)COc1cccc(C)c1 | -110*
SMILES | aSyn UTR act
C/C(=C\C(=O)c1ccc(C)cc1)Nc1cccc(O)c1 | -284*
O=c1c(/C=C(\O)c2ccc(F)cc2)nc2ccccc2n1-c1ccccc1 | -130*
CCN1CCN(Cc2ccc(NC(=O)Nc3ccc(OC)cc3)cc2)CC1 | -74*
Cc1cccc(N/C=C/C(=O)c2ccc(Cl)cc2)c1 | -157*
N#C/C(=C(/O)c1ccc(Cl)cc1)c1nc2ccccc2[nH]1 | -67*
O=C(COc1ccc(F)cc1)N1CCC(c2ccccc2)C1 (centres undefined) | -134*
COC(=O)c1cccc(Nc2ncnc3ccc(C)cc23)c1 | -88*
O=c1oc2ccccc2cc1-c1nc2c(s1)CCc1ccccc1-2 | -81*
Cn1c(SCc2ccc(Br)cc2)nnc1-c1ccccn1 | -93*
O=C(Nc1ccccc1F)c1cc2nc(C(F)F)cc(C(F)F)n2n1 | -71*
COc1cc(SC)ccc1C(=O)Nc1nc2ccccc2[nH]1 | 131
O=C(Nc1nccs1)c1ccc(-c2ccc(Cl)cc2)o1 | -207*
O=[N+]([O-])c1cc(-c2n(-c3ccccn3)c3ccccc3[n+]2-c2ccccn2)ccc1Cl | -88*
O=C(Nc1nc2ccccc2s1)c1ccc(N2CCCCC2)c([N+](=O)[O-])c1 | -67*
O=C(Nc1ccc(F)cc1)Oc1ccc[nH]c1=O | -82*
CCn1cc(SCC(=O)N2CCOCC2)c2ccccc21 | -114*
Cc1ccc(-c2nc3ccccc3[nH]2)cc1NC(=S)NC(=O)c1ccccc1Br | -67*
Oc1ccc(/C=N/N2CCCCC2)c(O)c1 | -93*
COc1ccc(C)cc1N(C(=O)COc1ccccc1)c1nc2ccccc2s1 | -92*
CC(C)(C)c1ccc(N2C(=O)Cc3c2nc(N)c(C#N)c3N)cc1 | -109*
Cc1ccc(/C(N)=N/OC(=O)c2cccc(F)c2)cc1 | -262*
CCOc1ccc(/C=C/C(=O)Nc2ccccc2C(F)(F)F)cc1 | -76*
CCc1nnc(NC(=O)c2csc3c2CCC(C)C3)s1 (centres undefined) | -67*
CC(C)(C)c1nnc2sc(SCC(=O)c3ccc4c(c3)OCCO4)nn2c1=O | -156*
Cc1cc(/C=N/n2cnnc2)c(C)n1-c1ccc(OCc2ccc(Cl)cc2Cl)cc1 | 113
SMILES | aSyn UTR act
CC(=O)Nc1cccc(C(=O)NCCc2ccco2)c1 | -76*
COc1ccc(NC(=O)c2cc3ccccc3[nH]2)cc1 | -228*
FCCCOc1ccc(/C=N/OCc2ccc(Cl)cc2)cc1 | -70*
Cc1nn(C)c(C)c1/C=C(/C(=O)C(C)(C)C)n1cncn1 | 89
O=c1c2ccc(Cl)cc2nc(-c2cccc(C(F)(F)F)c2)n1O | 78
Nc1nc(CSc2ccccn2)nc(Nc2ccccc2)n1 | -85*

Compound activity from PubChem BioAssay.
